Laboratory results published in PubChem BioAssay (EPA / NIEHS).
Activity calls are given as the source filed them. Rule for the calls: active = hit-call score of the fitted dose curve at least 0.9, where 1 is the maximum; inactive = score below 0.9.

How the values were obtained:
[1] = ATG_ISRE_CIS: Attagene CIS-FACTORIAL HepG2 Assay for human Interferon Regulatory Factor 1 (IRF1) binding to an Interferon-Stimulated Response Element (ISRE) (AID 2282948); settings: HepG2 ISRE cis-reporter (Attagene), mRNA transcription readout; actives raise or lower the signal
In short: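 Transfected HepG2 (multiple reporter transcription units, cis elements) dosed 24 h. RNA → oligo(dT) RT → PCR → 6-FAM primer extension → HpaI → CE. DMSO = negative control/baseline.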

[2] = ATG_M_32_CIS: Attagene CIS-FACTORIAL HepG2 Assay for M32 Transcription Factor (Internal Marker) (AID 2282949); settings: HepG2 Attagene cis-factorial M32 reporter, mRNA; actives raise or lower the signal;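 note: background control marker of the multiplexed CIS panel rather than a real target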
In short: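 Fluorescent capillary electrophoresis peaks of HpaI-digested, FAM-labelled RT-PCR reporter products give the signal. Source: transiently transfected human liver HepG2 cells, 24 h after chemical dosing; bidirectional fitting against DMSO.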

[3] = ATG_M_06_CIS: Attagene CIS-FACTORIAL HepG2 Assay for M06 Transcription Factor (Internal Marker) (AID 2282950); settings: HepG2 Attagene CIS-FACTORIAL M06 internal marker reporter; actives raise or lower the signal
In short: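 Measured 24 h post-dosing in transiently transfected HepG2 cells, this internal-marker endpoint reports reporter mRNA via RT-PCR with fluorescent primer extension and capillary electrophoresis. DMSO served as negative control and baseline for bidirectional fitting.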

[4] = target: Hypoxia-inducible factor 1-alpha (Homo sapiens) (UniProt Q16665); test: ATG_HIF1a_CIS: Attagene CIS-FACTORIAL HepG2 Assay for human Hypoxia Inducible Factor 1 (HIF1A) (AID 2282951); settings: HepG2 Attagene cis-factorial HIF1a reporter transcription; actives raise or lower the signal
In short: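 Measures endogenous transcription-factor activity through cis-regulated reporter mRNA in HepG2. Cells dosed 24 h; transcripts quantified by RT-PCR with 6-FAM-labelled products separated by capillary electrophoresis; DMSO serves as negative control.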

[5] = target: Hepatocyte nuclear factor 6 (Homo sapiens) (UniProt Q9UBC0); test: ATG_HNF6_CIS: Attagene CIS-FACTORIAL HepG2 Assay for human Hepatocyte Nuclear Factor 6 (HNF6) (AID 2282952); settings: HepG2 Attagene cis-factorial HNF6 reporter transcription; actives raise or lower the signal
In short: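 HepG2 cells transiently transfected with cis-element-driven multiple reporter transcription units, dosed 24 h; reporter mRNA quantified by RT-PCR, FAM primer extension, HpaI digestion and capillary electrophoresis; bidirectional fit versus DMSO baseline.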

[6] = ATG_MRE_CIS: Attagene CIS-FACTORIAL HepG2 Assay for human Metal Responsive Element (MRE) (AID 2282954); settings: HepG2 MRE cis-reporter transcription, Attagene multiplex; actives raise or lower the signal
In short: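 HepG2 cells transiently transfected with cis-element-driven reporter units; mRNA measured 24 h after dosing. Reporter transcripts quantified by RT-PCR, FAM labelling, HpaI digestion and capillary electrophoresis; bidirectional fit versus DMSO.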

[7] = ATG_PBREM_CIS: Attagene CIS-FACTORIAL HepG2 Assay for human Phenobarbital-responsive Enhancer Module (PBREM) (AID 2282955); settings: HepG2 PBREM cis-reporter, Attagene multiplexed transcription; actives raise or lower the signal
In short: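 Fluorescence of labelled reporter cDNA fragments, resolved by capillary electrophoresis, gives mRNA induction in transfected HepG2 cells treated for 24 h; DMSO serves as negative control and baseline.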

[8] = target: Paired box protein Pax-6 (Homo sapiens) (UniProt P26367); test: ATG_Pax6_CIS: Attagene CIS-FACTORIAL HepG2 Assay for human Paired Box 6 (PAX6) (AID 2282956); settings: HepG2 CIS-FACTORIAL PAX6 reporter transcription, RNA readout; actives raise or lower the signal
In short: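 Transient MRTU transfection of HepG2 → compound exposure 24 h → TriZol RNA, oligo(dT) RT → PCR, 6-FAM primer extension, HpaI cut → capillary electrophoresis; activity fitted both directions against DMSO.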

[9] = ATG_PXRE_CIS: Attagene CIS-FACTORIAL HepG2 Assay for human Pregnane X Receptor Element (PXRE) (AID 2282957); settings: HepG2 Attagene CIS-FACTORIAL PXRE reporter, mRNA; actives raise or lower the signal
In short: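 HepG2 cells transiently transfected with cis-regulated multiple reporter transcription units; endogenous factor activity measured as reporter mRNA 24 h after dosing. RT-PCR, fluorescent primer extension, HpaI digestion, capillary electrophoresis; bidirectional fit versus DMSO baseline.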

[10] = target: Heat shock factor protein 1 (Homo sapiens) (UniProt Q00613); test: ATG_HSE_CIS: Attagene CIS-FACTORIAL HepG2 Assay for human Heat Shock Transcription Factor 1 (HSE) (AID 2282953); settings: HepG2 HSE cis-reporter, Attagene RNA transcription; actives raise or lower the signal
In short: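 Reporter mRNA induction in HepG2 is measured 24 h after dosing, using transiently transfected multiplexed cis-regulated reporter units. Signal comes from capillary electrophoresis of labelled RT-PCR products, with DMSO as negative control.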

Measured: AC50

Chain of Paired box protein Pax-6 (Homo sapiens) (P26367 whole entry, looked up): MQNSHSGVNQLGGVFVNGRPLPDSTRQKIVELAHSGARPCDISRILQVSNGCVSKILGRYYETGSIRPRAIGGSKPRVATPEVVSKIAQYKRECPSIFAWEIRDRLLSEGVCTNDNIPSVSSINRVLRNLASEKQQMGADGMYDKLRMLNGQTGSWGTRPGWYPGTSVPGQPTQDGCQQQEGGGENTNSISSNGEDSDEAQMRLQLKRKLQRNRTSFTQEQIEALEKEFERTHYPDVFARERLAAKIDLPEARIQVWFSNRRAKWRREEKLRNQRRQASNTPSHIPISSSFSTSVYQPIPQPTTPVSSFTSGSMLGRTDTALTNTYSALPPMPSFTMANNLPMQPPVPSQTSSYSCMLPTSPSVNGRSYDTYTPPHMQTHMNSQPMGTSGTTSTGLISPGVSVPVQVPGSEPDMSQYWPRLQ
Chain of Heat shock factor protein 1 (Homo sapiens) (Q00613 whole entry, looked up): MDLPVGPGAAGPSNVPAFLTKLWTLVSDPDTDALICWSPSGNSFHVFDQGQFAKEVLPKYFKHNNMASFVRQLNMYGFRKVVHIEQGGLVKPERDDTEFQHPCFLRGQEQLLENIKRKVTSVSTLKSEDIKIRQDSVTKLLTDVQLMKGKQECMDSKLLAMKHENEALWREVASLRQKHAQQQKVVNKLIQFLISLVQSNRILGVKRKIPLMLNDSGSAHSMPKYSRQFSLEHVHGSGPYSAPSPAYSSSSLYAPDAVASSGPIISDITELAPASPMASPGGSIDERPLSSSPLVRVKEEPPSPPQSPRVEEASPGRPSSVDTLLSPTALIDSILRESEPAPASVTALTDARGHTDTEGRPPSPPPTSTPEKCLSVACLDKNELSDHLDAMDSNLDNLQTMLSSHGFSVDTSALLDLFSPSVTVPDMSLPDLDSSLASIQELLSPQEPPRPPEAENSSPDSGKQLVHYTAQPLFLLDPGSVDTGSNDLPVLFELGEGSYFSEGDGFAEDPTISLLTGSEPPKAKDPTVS
Chain of Hypoxia-inducible factor 1-alpha (Homo sapiens) (Q16665 whole entry, looked up): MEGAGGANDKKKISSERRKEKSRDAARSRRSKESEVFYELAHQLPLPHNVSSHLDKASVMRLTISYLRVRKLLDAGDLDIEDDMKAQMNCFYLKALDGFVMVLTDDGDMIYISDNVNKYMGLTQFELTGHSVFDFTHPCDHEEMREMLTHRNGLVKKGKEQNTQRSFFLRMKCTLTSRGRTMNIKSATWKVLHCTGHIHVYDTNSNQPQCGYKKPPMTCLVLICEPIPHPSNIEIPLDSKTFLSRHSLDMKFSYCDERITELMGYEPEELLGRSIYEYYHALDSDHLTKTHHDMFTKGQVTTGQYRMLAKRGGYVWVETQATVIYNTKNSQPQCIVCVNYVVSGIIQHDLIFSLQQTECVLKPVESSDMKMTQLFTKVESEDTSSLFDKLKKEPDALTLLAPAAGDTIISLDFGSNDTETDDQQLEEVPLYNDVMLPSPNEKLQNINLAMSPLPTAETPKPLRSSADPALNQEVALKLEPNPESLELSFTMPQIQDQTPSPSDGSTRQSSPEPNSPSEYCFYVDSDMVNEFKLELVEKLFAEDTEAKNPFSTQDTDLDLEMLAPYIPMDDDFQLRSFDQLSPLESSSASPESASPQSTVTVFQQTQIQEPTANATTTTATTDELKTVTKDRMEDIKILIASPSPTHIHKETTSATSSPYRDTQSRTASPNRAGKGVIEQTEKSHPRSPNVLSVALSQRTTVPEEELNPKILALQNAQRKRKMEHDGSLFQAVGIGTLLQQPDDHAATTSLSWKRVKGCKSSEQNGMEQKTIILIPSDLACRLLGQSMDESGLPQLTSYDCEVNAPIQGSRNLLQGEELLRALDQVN
Chain of Hepatocyte nuclear factor 6 (Homo sapiens) (Q9UBC0 whole entry, looked up): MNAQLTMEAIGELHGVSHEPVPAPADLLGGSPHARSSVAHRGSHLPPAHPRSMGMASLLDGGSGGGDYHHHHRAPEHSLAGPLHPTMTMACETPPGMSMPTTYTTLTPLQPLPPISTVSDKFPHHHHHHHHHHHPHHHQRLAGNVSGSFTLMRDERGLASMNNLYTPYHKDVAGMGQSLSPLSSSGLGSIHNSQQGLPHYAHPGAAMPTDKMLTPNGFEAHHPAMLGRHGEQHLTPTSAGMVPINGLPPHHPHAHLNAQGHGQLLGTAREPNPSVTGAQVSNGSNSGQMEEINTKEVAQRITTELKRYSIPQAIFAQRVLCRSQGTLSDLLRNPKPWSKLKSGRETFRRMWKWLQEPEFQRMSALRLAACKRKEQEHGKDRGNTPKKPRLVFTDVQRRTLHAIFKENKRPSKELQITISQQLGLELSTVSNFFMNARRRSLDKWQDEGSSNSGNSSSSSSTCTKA

CC(=O)C(F)(F)C(F)(F)F
not listed: [9] | [10]
inactive: all other assays above

Oc1ccc(Cc2ccc(O)cc2)cc1
active: [9] 61.6 µM
not listed: [10]
inactive: all other assays above

c1csc(-c2ccc(-c3cccs3)s2)c1
active: [1] 3.41 µM | [4] 3.28 µM | [6] 3.99 µM | [7] 2.58 µM | [9] 5.21 µM
inactive: [2] | [3] | [5] | [8]

CS(=O)(=O)c1ccc(C(=O)C2C(=O)CCCC2=O)c(Cl)c1COCC(F)(F)F
active: [9] 26.4 µM
not listed: [6] | [10]
inactive: all other assays above

C#CCOC(=O)/C=C(C)/C=C/CC(C)CCCC(C)C (centres undefined)
not listed: [6] | [10]
inactive: all other assays above

CC(C)(C)c1ccccc1O
inactive: [1] | [3] | [7]
active: [2] 170 µM | [4] 182 µM | [5] 147 µM | [6] 149 µM | [8] 165 µM | [9] 23.9 µM

CCOCn1c(-c2ccc(Cl)cc2)c(C#N)c(Br)c1C(F)(F)F
inactive: [3] | [4] | [7]
active: [1] 1.42 µM | [2] 148 µM | [5] 184 µM | [6] 34.7 µM | [8] 2.77 µM | [9] 0.46 µM

O=[N+]([O-])c1cccc2ccccc12
not listed: [9] | [10]
inactive: all other assays above

Cc1ccccc1OP(=O)(Oc1ccccc1)Oc1ccccc1
active: [1] 7.35 µM | [6] 59.8 µM | [9] 0.236 µM
not listed: [10]
inactive: all other assays above

CCC[CH2][Sn]([CH2]CCC)([CH2]CCC)[CH2]CCC
active: [1] 11.1 µM | [7] 2.9 µM | [8] 11.1 µM | [9] 18.3 µM
not listed: [10]
inactive: all other assays above

NNCCO
inactive: [1] | [2] | [3] | [4] | [5] | [6]

OC[P+](CO)(CO)CO
not listed: [4] | [6]
inactive: all other assays above

Cc1cc(Cl)ccc1OCCCC(=O)O
not listed: [4]
inactive: all other assays above

O=S(=O)(c1ccc(Cl)cc1)c1cc(Cl)c(Cl)cc1Cl
active: [9] 1.59 µM
not listed: [4] | [10]
inactive: all other assays above

CC(C)(C#N)N=NC(C)(C)C#N
not listed: [4] | [8] | [9]
inactive: all other assays above

COCC(=O)N(c1c(C)cccc1C)[C@H](C)C(=O)OC
active: [9] 27.7 µM
not listed: [4]
inactive: all other assays above

CNC(=O)O/N=C/C(C)(C)S(C)(=O)=O
not listed: [4] | [8] | [10]
inactive: all other assays above

CNC(=O)N(C)c1nc2ccccc2s1
active: [9] 27.5 µM
not listed: [4]
inactive: all other assays above

C=C(C)C(=O)OCC(CC)CCCC (centres undefined)
not listed: [4] | [7] | [9]
inactive: all other assays above

CC(C)=CC1C(C(=O)OCc2cccc(Oc3ccccc3)c2)C1(C)C (centres undefined)
active: [9] 3.43 µM
not listed: [4] | [6]
inactive: all other assays above

O=c1[nH]c(=O)n(Cl)c(=O)n1Cl
inactive: [1] | [2] | [3] | [5] | [10] | [8]

CN(C)C(=S)S
active: [9] 26.3 µM
not listed: [4] | [7]
inactive: all other assays above

C=CC(=O)[O][Sn]([CH2]CCC)([CH2]CCC)[CH2]CCC
inactive: [1] | [2] | [3]
active: [5] 0.657 µM | [10] 0.645 µM | [7] 0.321 µM | [9] 0.744 µM

CCCCCCCCCCBr
active: [9] 27.7 µM
not listed: [4] | [7]
inactive: all other assays above

O=c1[nH]c2ccccc2n1C1CCN(CCCC(c2ccc(F)cc2)c2ccc(F)cc2)CC1
active: [1] 3.71 µM
inactive: [2] | [3] | [5] | [10] | [9]

CCCCCCCCCCCCN(C)C
active: [10] 56.1 µM
not listed: [4] | [8] | [9]
inactive: all other assays above

CCNc1nc(NCC)nc(SC)n1
active: [9] 27.9 µM
not listed: [4] | [8]
inactive: all other assays above
